Measurements taken from PubChem BioAssay AID2012 (Sanford-Burnham Center for Chemical Genomics, 2009).
The whole screen tested about 290,000 compounds, of which about 2,700 (0.93%) were called active. No rule for the calls is given here. Only a selection was taken, and actives are over-represented in it overall.

Target: Eukaryotic translation initiation factor 4H (Homo sapiens) (UniProt Q15056)
Test: eIF4H binding inhibition – biochemical, uHTS, fluorescence polarization, translation initiation inhibitor project, primary screen (AID 2012);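 also: calls also rest on retests at 20 µM and on dose response follow-up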
Settings: eIF4H fluorescence polarization binding assay, stronger effect = higher value

| SMILES | inhibition (at 35 µM) | inhibition (confirmation average, at 20 µM) [%] |
| --- | --- | --- |
| COc1cccc(CC(=O)Nc2nc(-c3ccc(OC)c(OC)c3)cs2)c1 | 6.8% (inactive) |  |
| Cc1ccc(C(=O)c2coc3ccc(O)c(CN(C)C)c23)cc1 | -10.3% (inactive) |  |
| Cc1cccnc1CC(C)NC(=O)c1cc(COc2cncc(Cl)c2)on1 (stereo not drawn) | -1% (inactive) |  |
| CCC(=O)Nc1ccc(C(=O)NNC(=O)c2ccc(Cl)cc2)cc1 | 8% (inactive) |  |
| COc1ccccc1CNC(=O)[C@@H]1CCCN1C(=O)[C@@H]1Cc2ccccc2CN1C(=O)OC(C)(C)C | -6.3% (inactive) |  |
| Cc1ccc(C(C)C)cc1OCC(=O)Nc1ccccc1N1CCCC1 | -15.8% (inactive) |  |
| Cc1ccc(OCC(=O)Nc2ccc(C(=O)O)cc2NC(=O)COc2ccc(C)c(C)c2)cc1C | 4.8% (inactive) |  |
| COCc1ccc(CN2CCC(Oc3ccc(C(=O)NCc4ccccn4)cc3)CC2)o1 | -2.5% (inactive) |  |
| O=C(Nc1ncc2c(n1)-c1ccccc1OC2)c1ccc(Cl)cc1 | -10.3% (inactive) |  |
| O=C(OCc1cc2ccccc2[nH]c1=O)c1cccnc1 | -7.3% (inactive) |  |
| CC1(OC(=O)CCc2ccccc2)C(=O)C=C2C=C(c3ccc(C#N)cc3)N(CCc3ccccn3)C=C2C1=O (stereo not drawn) | 35.9% (inactive) |  |
| CC(=O)Nc1ccc(N2C(=O)C3C4C=CC(CC4)C3C2=O)cc1 (stereo not drawn) | -5.9% (inactive) |  |
| Cc1cccn2c(=O)c(C=O)c(Nc3ccc(S(N)(=O)=O)cc3)nc12 | -1.8% (inactive) |  |
| N/C(=N\OS(=O)(=O)c1cccc([N+](=O)[O-])c1)c1ccncc1 | 73.8% (active) | 88.7 |
| CS(=O)(=O)C1=NN2C(=N)/C(=C\c3ccc(OCCOc4ccccc4)cc3)C(=O)N=C2S1 | 16.1% (inactive) |  |
| COc1cccc(OC)c1C(=O)Nc1c(C(=O)N2CCN(c3ccccn3)CC2)oc2ccccc12 | -10.2% (inactive) |  |
| COc1cccc(NC(=O)C2CCCN(c3ncnc4c3nc3n4CCCCC3)C2)c1 (stereo not drawn) | 2.9% (inactive) |  |
| CCCc1nc(-c2cc3cc(C)ccc3[nH]c2=O)no1 | 2.5% (active) | 79.5 |
| COc1ccccc1C(=O)N(Cc1ccc(C)o1)C1CCS(=O)(=O)C1 (stereo not drawn) | -6.1% (inactive) |  |
| C/C(=N\NC(=O)COc1ccc(C)cc1[N+](=O)[O-])c1ccc2c(c1)OCCO2 | -2.1% (inactive) |  |

| SMILES | inhibition (at 35 µM) | inhibition (confirmation average, at 20 µM) [%] |
| --- | --- | --- |
| CSc1nc(-c2ccco2)nn1C(=O)CCc1ccccc1 | -7.7% (inactive) |  |
| O=C(NCc1ccco1)/C(=C/c1ccco1)NC(=O)c1ccccc1 | 3.9% (inactive) |  |
| COc1ccc(S(=O)(=O)Nc2ccccc2C(=O)N2CCCC2)cc1C | -2.4% (inactive) |  |
| O=C(c1ccc(Br)o1)N(c1ccccn1)C1CCCCC1 | 55.5% (active) | 99.6 |
| CS(=O)(=O)c1sc2nc(-c3ccccc3)cc(-c3ccccc3)c2c1N | 98.5% (active) |  |
| Cc1ccc2c(c1)N(CC(=O)N1CCC(C)CC1)C(=O)c1cccnc1O2 | -17.4% (inactive) |  |
| COC(=O)[C@H](Cc1ccccc1)NC(=O)Nc1ccc(OC)cc1 | 2.4% (inactive) |  |
| Cc1c(-c2ccccc2)nc(N)c(C#N)c1-c1cccs1 | 7.1% (inactive) |  |
| O=C(Nc1ccc(Cl)cc1)c1cccc(OC(=S)N2CCOCC2)c1 | -8.8% (inactive) |  |
| O=C(CCN1C(=O)c2ccccc2C1=O)Nc1cccc(F)c1 | 0.6% (inactive) |  |
| O=C(COc1ccc(/C=N/NC(=O)c2ccc(O)cc2)cc1)Nc1ccc([N+](=O)[O-])cc1 | -1.7% (active) | 85.6 |
| COc1ccc(OC)c(Nc2nc(-c3ccc(O)c(O)c3)cs2)c1 | 65.5% (active) |  |
| Cc1cc(=O)oc(C)c1C(=O)NCCN(C)Cc1ccccc1 | 6.6% (inactive) |  |
| CC1=C(C(=O)Nc2ccccc2)C(c2ccco2)C(C#N)=C(SCC(N)=O)N1 (stereo not drawn) | 10.9% (inactive) |  |
| O=C(c1ccc(CS(=O)(=O)c2ccccc2)o1)N1CCN(c2ccccc2)CC1 | 93.4% (active) | 73.1 |
| COc1ccc(C(=O)/C=C/c2ccc(-c3ccccc3)cc2)cc1CSCC(=O)O | 82.3% (inactive) | 47.3 |
| NS(=O)(=O)c1ccc(NC(=O)COC(=O)c2ccc(Cl)nc2)cc1 | 7.6% (inactive) |  |
| Cc1ccc2nc3c(cc(C(=O)NCCc4ccccc4)c(=N)n3CC3CCCO3)c(=O)n2c1 (stereo not drawn) | 94.7% (active) |  |
| C=CCNc1nnc(C)c2ccccc12 | -4.9% (inactive) |  |
| CC(=O)Nc1ccc(NC(=O)c2sc3nc4c(c(-c5ccc(C)cc5)c3c2N)CCC4)cc1 | -0.5% (inactive) |  |

| SMILES | inhibition (at 35 µM) | inhibition (confirmation average, at 20 µM) [%] |
| --- | --- | --- |
| COc1cccc(/C=N/NC(=O)CNC(=O)c2ccc(S(=O)(=O)N3CCOCC3)cc2)c1OC | 7.4% (inactive) |  |
| CN1C(=O)/C(=C/c2ccco2)SC1=Nc1cccc(C(=O)O)c1 | 99% (active) | 106 |
| Cc1c(CC(=O)N2CCN(C(=O)C3COc4ccccc4O3)CC2)c(=O)oc2c(O)c(O)ccc12 (stereo not drawn) | 61% (active) | 103 |
| Cc1nn(Cc2ccccc2)c(C)c1NS(=O)(=O)c1ccccc1 | -5.2% (inactive) |  |
| COc1ccc(N2C(=O)C3CCCN3C2c2cccc(OC)c2)cc1 (stereo not drawn) | -6.3% (inactive) |  |
| Cc1ccc(NC(=S)Nc2ccc(F)cc2)cc1 | -11.3% (inactive) |  |
| Cc1cc(C)c2nc(NC(=O)C3CCCO3)sc2c1 (stereo not drawn) | -3.8% (inactive) |  |
| O=C(O)CCCC(=O)N1N=C(c2ccco2)CC1c1ccco1 (stereo not drawn) | 7.4% (inactive) |  |
| Cc1ccc(N2C(=O)C3C4C=CC(CC4)C3C2=O)cc1Br (stereo not drawn) | -2.9% (inactive) |  |
| O=S(=O)(c1ccc(Br)cc1)N1CCC(c2nc3ccccc3[nH]2)CC1 | -8.2% (inactive) |  |
| Cn1cccc1C(=O)N1CCc2ccccc2C1 | -1.9% (inactive) |  |
| CCCNC(=O)CSc1nc(Cc2ccccc2)nc2ccccc12 | -6.2% (inactive) |  |
| Nc1ccc(S(=O)(=O)NC(=O)c2ccccc2)cc1 | -6.9% (active) | 95.5 |
| Cc1cc2occ(CC(=O)NNC(=O)c3ccccc3F)c2cc1C | -3% (inactive) |  |
| CCOc1cnc(C(=O)NNC(=O)c2ccccc2Br)o1 | 85.7% (active) | 95 |
| Cc1ccc2sc(N(CCN(C)C)C(=O)/C=C/c3cccs3)nc2c1C | -10.2% (inactive) |  |
| COc1ccc(-n2c(-c3ccc(OC)c(OC)c3)n[nH]c2=S)cc1 | 7.7% (inactive) |  |
| O=[N+]([O-])c1cc([N+](=O)[O-])c(Oc2cc(F)cc(F)c2F)cc1NN1CCCCC1 | 0.2% (inactive) |  |
